Measurements as given in PubChem BioAssay (NCATS).
Unmarked numbers belong to inactive results. Records with an inconclusive call do not appear. Activity calls are given as the source filed them. Calls follow the shape of the dose curve; as a rule, active = well fitted curve in the direction sought with a large enough effect; inconclusive = small, poorly fitted or top-dose-only effect, or another doubt; inactive = no such curve, though single readings can be large; an effect the other way counts as inactive or inconclusive.

System: not listed separately
Test: Confirmation and Secondary Assay for Modulators of Hemoglobin Beta Chain Splicing at IVS2 705 locus (AID 930);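 also: HeLa cells stably expressing the EGFP-705 splicing reporter; GFP fluorescence per well restored by corrected splicing of the IVS2-705 intron in EGFP; % of control where 0% means no effect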
Conditions: HeLa EGFP-705 splicing reporter, GFP fluorescence, 48 h; series mostly up to 46.1 µM; activation: at the top concentration
Method in brief: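 Fluorescence gain (488 nm laser, 500-520 nm PMT) reflects restored correct splicing of a mutant IVS2-705 intron inside EGFP in stably transfected HeLa cells after 2-day compound treatment.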

Row | SMILES | activation
1 | O=C(O)c1cc(=O)c2ccccc2[nH]1 | -0.148%
2 | O=c1[nH]c2cc(Cl)c(Cl)cc2[nH]c1=O | 0.592%
3 | NCCCS(=O)(=O)O | 3.48%

Target: Muscarinic acetylcholine receptor M1 (Rattus norvegicus) (UniProt P08482)
Sequence (P08482 whole entry, looked up): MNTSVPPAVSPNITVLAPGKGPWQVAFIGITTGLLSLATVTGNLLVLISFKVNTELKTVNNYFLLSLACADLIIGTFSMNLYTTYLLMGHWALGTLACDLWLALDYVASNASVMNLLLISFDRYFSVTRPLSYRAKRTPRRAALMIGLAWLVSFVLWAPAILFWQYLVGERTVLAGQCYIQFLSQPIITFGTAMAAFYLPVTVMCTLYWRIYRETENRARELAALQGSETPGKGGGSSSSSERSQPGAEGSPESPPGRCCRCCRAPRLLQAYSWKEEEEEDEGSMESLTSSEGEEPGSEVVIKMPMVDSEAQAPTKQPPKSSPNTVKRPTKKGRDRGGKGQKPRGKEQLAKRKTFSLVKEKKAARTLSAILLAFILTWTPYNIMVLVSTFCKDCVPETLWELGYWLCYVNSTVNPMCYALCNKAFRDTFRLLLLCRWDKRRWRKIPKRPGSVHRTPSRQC
Test: qHTS Assay for Antagonists of Acetylcholine Muscarinic M1 Receptor: Kinetic Measurement of Intracellular Calcium Response (AID 943); also: nearly all actives have a fitted effect of over 75% in size; also: potency is read from the fitted curve at half-maximal effect;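 as to activity change, negative = inhibition: Fluo-4 calcium signal as peak divided by basal fluorescence over 4 min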
Conditions: M1-expressing cells, kinetic intracellular calcium fluorescence; series mostly up to 35.3 µM; activity change, negative = inhibition: at the top concentration
Method in brief: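 Read-out: peak over basal Fluo-4 fluorescence, kinetic at 1 Hz for 4 min after EC80 carbachol (100 nM final). Rat M1-CHO cells, dye loaded 1 h at 37C, compound added 10 min before agonist.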

Row | SMILES | activity change, negative = inhibition | Potency
4 | CC(=O)SCC[N+](C)(C)C | 34% | –
5 | C[N+]1(C)CCC(OC(=O)C(c2ccccc2)c2ccccc2)CC1 | – | 15.8 nM (active)
6 | N[C@@H](CC(=O)O)C(=O)O | -40.7% | –
7 | CN(C)C(N)=NCCC[C@H](N)C(=O)O | -29.1% | –
8 | CCCCCCCC/C=C\CCCCCCCC(=O)NCCO | -36.5% | –
9 | C[N+](C)(CCCCCC[N+](C)(C)CCCN1C(=O)c2cccc3cccc(c23)C1=O)CCCN1C(=O)c2cccc3cccc(c23)C1=O | – | 398 nM (active)
10 | CCN1/C(=C/C(C)=O)Sc2ccc(OC)cc21 | -38.1% | –
11 | CC1(C)CCC=[N+]1[O-] | -38.6% | –
12 | c1ccc(-c2ccccn2)nc1 | -43.5% | –
13 | CN1CCc2cc(NC(=O)Nc3cccnc3)ccc21 | -32.1% | –
14 | NC[C@@H]1O[C@H](C23CC4CC(CC(C4)C2)C3)Cc2c1ccc(O)c2O | 12.6% | –
15 | NC(=O)C(=O)O | -34.4% | –
16 | O=c1[nH]c2cc(C(F)(F)F)ccc2n1-c1cc(C(F)(F)F)ccc1O | -18.5% | –
17 | O=c1[nH]c2cc(Cl)c(Cl)cc2[nH]c1=O | -17.9% | –
18 | NCCCS(=O)(=O)O | -16.6% | –
19 | O=S(=O)(c1cccc2c(I)cccc12)N1CCCNCC1 | -9.24% | –

Target: Muscarinic acetylcholine receptor M1 (Rattus norvegicus) (UniProt P08482)
Test: qHTS Assay for Antagonists of Acetylcholine Muscarinic M1 Receptor: Measurement of IP-One Response (AID 944); also: nearly all actives have a fitted effect of over 75% in size; also: potency is read from the fitted curve at half-maximal effect
Conditions: CHO-M1 cells, IP-One HTRF, antagonist mode; series mostly up to 46.1 µM; activity change, negative = inhibition: at the top concentration
Method in brief: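 Read-out: HTRF competition between d2-IP1 and Eu-cryptate anti-IP1 antibody, emission 620 and 665 nm. Stimulus was carbachol, EC80 (200 nM), for 30 min in M1-CHO cells (rat receptor), after 10 min compound pre-treatment.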

Row | SMILES | activity change, negative = inhibition | Potency
20 | NCCNC(=O)c1ncsc1-c1cccc(F)c1 | -27.3% | –
21 | CC(=O)SCC[N+](C)(C)C | -52.9% | –
22 | Cn1c(=O)c2[nH]c(-c3ccccc3)nc2n(C)c1=O | -21.1% | –
23 | C[N+]1(C)CCC(OC(=O)C(c2ccccc2)c2ccccc2)CC1 | – | 11.2 nM (active)
24 | N[C@@H](CC(=O)O)C(=O)O | -14.8% | –
25 | CN(C)C(N)=NCCC[C@H](N)C(=O)O | -23.7% | –
26 | CCCCCCCC/C=C\CCCCCCCC(=O)NCCO | -16.7% | –
27 | C[N+](C)(CCCCCC[N+](C)(C)CCCN1C(=O)c2cccc3cccc(c23)C1=O)CCCN1C(=O)c2cccc3cccc(c23)C1=O | – | 398 nM (active)
28 | O=C(O)c1cc(=O)c2ccccc2[nH]1 | -11.7% | –
29 | CCN1/C(=C/C(C)=O)Sc2ccc(OC)cc21 | -48.8% | –
30 | NO | -13.1% | –
31 | CC1(C)CCC=[N+]1[O-] | – | 11200 nM (active)
32 | CN1CCc2ccccc2Cc2[nH]c3ccccc3c2CC1 | – | 15800 nM (active)
33 | c1ccc(-c2ccccn2)nc1 | 2.53% | –
34 | Clc1ccc(N2CCN(Cc3c[nH]c4ncccc34)CC2)cc1 | -41.9% | –
35 | CN(C)c1nc(N)c(C(=O)N=C(N)N)nc1Cl | -45.9% | –
36 | NC[C@@H]1O[C@H](C23CC4CC(CC(C4)C2)C3)Cc2c1ccc(O)c2O | -17.9% | –
37 | NC(=O)C(=O)O | -12.5% | –
38 | O=c1[nH]c2cc(C(F)(F)F)ccc2n1-c1cc(C(F)(F)F)ccc1O | -11.9% | –
39 | NCCCCCCCCCCN | -38.6% | –
40 | O=c1[nH]c2cc(Cl)c(Cl)cc2[nH]c1=O | -29% | –
41 | COc1ccc(/C=C/C(=O)Nc2ccccc2C(=O)O)cc1OC | -2.76% | –
42 | NCCCS(=O)(=O)O | -29.1% | –
43 | O=S(=O)(c1cccc2c(I)cccc12)N1CCCNCC1 | 35% | –

Target: Pyruvate kinase (Leishmania mexicana) (UniProt Q27686)
Sequence (Q27686 2-499 E452W): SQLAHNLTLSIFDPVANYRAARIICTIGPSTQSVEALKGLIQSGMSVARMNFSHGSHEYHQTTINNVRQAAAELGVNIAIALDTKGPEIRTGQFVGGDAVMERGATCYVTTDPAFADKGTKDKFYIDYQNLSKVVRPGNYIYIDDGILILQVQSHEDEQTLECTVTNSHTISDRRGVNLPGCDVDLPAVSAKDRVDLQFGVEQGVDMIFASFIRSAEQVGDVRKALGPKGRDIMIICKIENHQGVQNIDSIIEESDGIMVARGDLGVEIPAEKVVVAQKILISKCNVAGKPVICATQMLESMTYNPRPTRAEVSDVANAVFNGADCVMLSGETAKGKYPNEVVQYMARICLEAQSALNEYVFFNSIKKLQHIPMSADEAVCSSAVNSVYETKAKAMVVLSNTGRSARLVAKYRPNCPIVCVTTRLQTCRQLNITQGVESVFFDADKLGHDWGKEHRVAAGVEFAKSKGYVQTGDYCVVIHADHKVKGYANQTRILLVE
Test: qHTS Validation Assay for Inhibitors of Leishmania Mexicana Pyruvate Kinase (AID 945); also: potency is read from the fitted curve at half-maximal effect;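 as to activity change, negative = inhibition: 0% = DMSO only neutral control wells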
Conditions: purified L. mexicana pyruvate kinase, enzyme activity, E451W mutant enzyme; series mostly up to 57.5 µM; activity change, negative = inhibition: at the top concentration
Method in brief: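 Compounds are tested as eight-point concentration series. Reactions contain 0.2 nM LmPYK E451W, 0.5 mM PEP, 0.1 mM ADP, 7 mM MgCl2 and 50 mM KCl at pH 7.2, run 1 h at room temperature, then read by PKLight luminescence.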

Row | SMILES | activity change, negative = inhibition | Potency
44 | NCCNC(=O)c1ncsc1-c1cccc(F)c1 | -13.9% | –
45 | CN1[C@@H]2CC[C@H]1CC(OC(c1ccccc1)c1ccccc1)C2 (stereo partly drawn) | 8.13% | –
46 | C[N+]1(C)CCC(OC(=O)C(c2ccccc2)c2ccccc2)CC1 | -7.57% | –
47 | N[C@@H](CC(=O)O)C(=O)O | 5.25% | –
48 | CCCCCCCC/C=C\CCCCCCCC(=O)NCCO | 23.3% | –
49 | C[N+](C)(CCCCCC[N+](C)(C)CCCN1C(=O)c2cccc3cccc(c23)C1=O)CCCN1C(=O)c2cccc3cccc(c23)C1=O | 2.29% | –
50 | NO | 2.4% | –
51 | Ic1ccc(N2CCN(Cc3c[nH]c4ncccc34)CC2)cc1 | 4.35% | –
52 | CC(C)Cc1ccc([C@H](C)C(=O)O)cc1 | 4.46% | –
53 | CN1CCc2cc(NC(=O)Nc3cccnc3)ccc21 | – | 20000 nM (active)
54 | NC[C@@H]1O[C@H](C23CC4CC(CC(C4)C2)C3)Cc2c1ccc(O)c2O | -14% | –
55 | O=c1[nH]c2cc(C(F)(F)F)ccc2n1-c1cc(C(F)(F)F)ccc1O | 5.68% | –
56 | COc1cc(OC)c(/C=C2/C(=O)Nc3ccccc32)c(OC)c1 | 3.03% | –
57 | CC(C)NC[C@H](O)COc1cccc2[nH]ccc12 | 3.19% | –
58 | NCCCS(=O)(=O)O | 6.11% | –
